Reference: ChEMBL document CHEMBL5058541

How the values were obtained:
Conditions in all cases: Compound concentration 20.0 uM, Protein concentration 2.0 uM, Result type QC Liability
[1] = target: Tyrosine-protein kinase ABL1 (Homo sapiens) (UniProt P00519)
[2] = target: Cyclin-dependent kinase 2 (Homo sapiens) (UniProt P24941)
[3] = target: Casein kinase I isoform delta (Homo sapiens) (UniProt P48730)
[4] = target: Glycogen synthase kinase-3 beta (Homo sapiens) (UniProt P49841)
[5] = target: Mitogen-activated protein kinase 1 (Homo sapiens) (UniProt P28482)
[6] = target: T1, Aurora kinase A (Homo sapiens) (UniProt O14965)
T1 sequence (whole entry): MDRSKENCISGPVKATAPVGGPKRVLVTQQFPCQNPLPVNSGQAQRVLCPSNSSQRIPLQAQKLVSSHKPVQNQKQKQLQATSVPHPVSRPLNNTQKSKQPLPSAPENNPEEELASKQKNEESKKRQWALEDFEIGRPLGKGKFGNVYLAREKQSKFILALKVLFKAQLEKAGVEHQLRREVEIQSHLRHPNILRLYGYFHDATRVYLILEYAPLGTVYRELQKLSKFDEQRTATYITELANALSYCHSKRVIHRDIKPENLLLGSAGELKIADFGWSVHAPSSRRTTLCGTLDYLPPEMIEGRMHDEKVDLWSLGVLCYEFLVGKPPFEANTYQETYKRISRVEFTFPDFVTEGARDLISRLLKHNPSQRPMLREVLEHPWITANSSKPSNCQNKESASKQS

Chain of Mitogen-activated protein kinase 1 (Homo sapiens) (P28482 whole entry): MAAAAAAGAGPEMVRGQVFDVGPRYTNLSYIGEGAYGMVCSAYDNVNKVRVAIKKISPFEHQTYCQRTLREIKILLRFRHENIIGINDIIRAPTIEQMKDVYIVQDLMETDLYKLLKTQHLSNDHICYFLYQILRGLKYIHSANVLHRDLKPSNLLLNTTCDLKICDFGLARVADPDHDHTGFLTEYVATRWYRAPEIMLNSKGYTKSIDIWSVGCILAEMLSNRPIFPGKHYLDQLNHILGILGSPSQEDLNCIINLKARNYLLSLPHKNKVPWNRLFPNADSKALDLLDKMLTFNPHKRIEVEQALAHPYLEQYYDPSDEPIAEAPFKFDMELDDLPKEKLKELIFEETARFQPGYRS
Chain of Glycogen synthase kinase-3 beta (Homo sapiens) (P49841 whole entry, looked up): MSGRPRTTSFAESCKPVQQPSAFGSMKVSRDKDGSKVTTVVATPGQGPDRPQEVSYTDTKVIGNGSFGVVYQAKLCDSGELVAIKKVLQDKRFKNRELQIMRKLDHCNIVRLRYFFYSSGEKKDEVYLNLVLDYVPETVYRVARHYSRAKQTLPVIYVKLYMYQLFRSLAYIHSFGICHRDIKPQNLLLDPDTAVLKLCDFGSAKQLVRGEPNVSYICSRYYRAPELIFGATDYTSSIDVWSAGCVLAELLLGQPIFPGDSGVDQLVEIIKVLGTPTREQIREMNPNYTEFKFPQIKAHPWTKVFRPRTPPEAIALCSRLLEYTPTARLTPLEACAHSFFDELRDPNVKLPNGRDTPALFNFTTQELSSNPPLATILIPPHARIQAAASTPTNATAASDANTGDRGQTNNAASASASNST
Chain of Casein kinase I isoform delta (Homo sapiens) (P48730 whole entry, looked up, canonical isoform): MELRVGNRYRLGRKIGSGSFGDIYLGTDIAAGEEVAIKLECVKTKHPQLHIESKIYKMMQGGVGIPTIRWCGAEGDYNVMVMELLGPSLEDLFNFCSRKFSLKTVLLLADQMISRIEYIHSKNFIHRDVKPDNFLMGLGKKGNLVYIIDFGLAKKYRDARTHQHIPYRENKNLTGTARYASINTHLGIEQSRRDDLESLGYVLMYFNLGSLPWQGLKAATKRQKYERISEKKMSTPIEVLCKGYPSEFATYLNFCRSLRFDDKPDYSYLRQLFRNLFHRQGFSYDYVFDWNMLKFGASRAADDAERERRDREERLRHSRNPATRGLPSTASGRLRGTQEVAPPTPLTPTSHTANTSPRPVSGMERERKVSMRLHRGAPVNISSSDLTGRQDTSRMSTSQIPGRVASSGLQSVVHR
Chain of Tyrosine-protein kinase ABL1 (Homo sapiens) (P00519 whole entry): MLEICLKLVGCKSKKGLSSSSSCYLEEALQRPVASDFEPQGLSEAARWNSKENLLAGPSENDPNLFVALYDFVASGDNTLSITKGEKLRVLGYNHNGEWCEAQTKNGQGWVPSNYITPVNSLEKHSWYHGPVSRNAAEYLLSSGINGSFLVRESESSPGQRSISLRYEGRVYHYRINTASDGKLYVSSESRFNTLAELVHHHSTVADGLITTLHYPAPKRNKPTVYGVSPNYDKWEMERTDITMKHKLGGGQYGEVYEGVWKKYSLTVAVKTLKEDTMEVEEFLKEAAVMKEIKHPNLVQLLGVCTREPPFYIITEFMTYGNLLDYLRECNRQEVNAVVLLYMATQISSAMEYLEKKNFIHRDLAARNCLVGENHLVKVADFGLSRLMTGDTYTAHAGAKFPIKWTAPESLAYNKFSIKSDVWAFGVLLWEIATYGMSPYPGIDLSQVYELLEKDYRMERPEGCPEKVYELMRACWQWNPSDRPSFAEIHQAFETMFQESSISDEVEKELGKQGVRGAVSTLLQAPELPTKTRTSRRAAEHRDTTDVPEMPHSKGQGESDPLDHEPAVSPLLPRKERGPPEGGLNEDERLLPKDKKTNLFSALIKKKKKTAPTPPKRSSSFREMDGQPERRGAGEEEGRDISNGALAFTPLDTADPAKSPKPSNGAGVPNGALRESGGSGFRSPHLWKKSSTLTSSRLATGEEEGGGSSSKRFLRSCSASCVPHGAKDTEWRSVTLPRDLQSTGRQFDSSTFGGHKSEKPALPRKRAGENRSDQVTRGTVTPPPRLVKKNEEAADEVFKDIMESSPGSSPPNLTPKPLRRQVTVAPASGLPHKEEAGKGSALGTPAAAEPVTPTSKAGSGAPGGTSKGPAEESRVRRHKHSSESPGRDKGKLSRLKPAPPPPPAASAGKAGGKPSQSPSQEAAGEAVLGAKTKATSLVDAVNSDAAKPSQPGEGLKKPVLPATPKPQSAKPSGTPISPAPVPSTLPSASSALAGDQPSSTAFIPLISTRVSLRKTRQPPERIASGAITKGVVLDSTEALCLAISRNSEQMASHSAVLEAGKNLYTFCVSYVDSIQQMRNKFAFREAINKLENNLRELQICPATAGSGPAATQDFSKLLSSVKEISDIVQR

Q: With `CN(c1ncccc1CNc1ccnc(-c2nc3c(F)c(Cl)ccc3[nH]2)n1)S(C)(=O)=O` as the molecule, how does the ΔTm [1] read?
A: 1.73 c

Q: What about the ΔTm [2] of the same molecule?
A: 0.96 c

Q: What about the ΔTm [3] of the same molecule?
A: 0.76 c

Q: What about the ΔTm [4] of the same molecule?
A: 0.69 c

Q: And the ΔTm [5]?
A: 0.36 c

Q: What about the ΔTm [6] of the same molecule?
A: 1.93 c

Q: With `CN(C)C(=O)c1ccc(-c2cc(C(=O)N[C@@H]3CCc4ccccc43)no2)cc1O` as the molecule, how does the ΔTm [1] read?
A: 0.236 c

Q: And the ΔTm [2]?
A: -0.0936 c

Q: What about the ΔTm [3] of the same molecule?
A: 0.0788 c

Q: And the ΔTm [4]?
A: -0.463 c

Q: What about the ΔTm [5] of the same molecule?
A: -0.0605 c

Q: What about the ΔTm [6] of the same molecule?
A: 0.213 c

Q: For `O=C(NCCCN1CCOC1=O)c1cnc(NCc2cc(Br)ccc2Br)nc1NC1CCCC1`, which ΔTm [1] is on record?
A: 0 c

Q: And the ΔTm [2]?
A: -0.772 c

Q: What about the ΔTm [3] of the same molecule?
A: 0 c

Q: What about the ΔTm [4] of the same molecule?
A: 0 c

Q: And the ΔTm [5]?
A: -0.601 c

Q: What about the ΔTm [6] of the same molecule?
A: 0.0724 c

Q: With `CS(=O)(=O)N1CCCC(NC(=O)[C@H](CCC2CCCCC2)NC(=O)c2ccc(CNC(=O)c3cnc4ccccn34)cc2)C1` (some centres undefined) as the molecule, how does the ΔTm [1] read?
A: 2.13 c

Q: What about the ΔTm [2] of the same molecule?
A: -0.19 c

Q: What about the ΔTm [3] of the same molecule?
A: 0.571 c

Q: What about the ΔTm [4] of the same molecule?
A: -0.0668 c

Q: What about the ΔTm [5] of the same molecule?
A: -0.218 c

Q: What about the ΔTm [6] of the same molecule?
A: 0.119 c
